Legend:
[1] = tested on: P. falciparum NF54-pfs16-GFP early (I-III) stage gametocytes; experiment: relative % inhibition of viable gametocyte number; higher = more gametocytocidal; conditions: stage: early (I-III) gametocyte, incubation 72 h
In short: (§1)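 NF54 pfs16-GFP gametocytes, magnet-isolated at early (I/IIa, day 2) or late (day 8) stage, were plated at 10% parasitaemia, 0.1% haematocrit in 384-well poly-D-lysine imaging plates with compound in duplicate at 5 or 0.5 µM. Plates were incubated 72 h at 37°C, 5% CO2, 5% O2, then overnight with MitoTracker Red. Confocal imaging counted elongated GFP objects with MitoTracker signal above cut-off as viable gametocytes. Relative inhibition was normalised to in-plate vehicle and positive-control wells.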

[2] = tested on: P. falciparum NF54-pfs16-GFP late (IV-V) stage gametocytes; experiment: as above; conditions: stage: late (IV-V) gametocyte, incubation 72 h
In short: as §1

Cc1ccc(N2C3c4ccccc4N(S(=O)(=O)c4ccc(C)cc4)C2c2ccccc2N3S(=O)(=O)c2ccc(C)cc2)cc1
relative % inhibition ([1]; 0.5 µM): 61% | relative % inhibition ([1]; 5 µM): 95.1% | relative % inhibition ([2]; 0.5 µM): 95% | relative % inhibition ([2]; 5 µM): 98.9%

O=C(Nc1ccccc1O)c1ccc(-c2ccc(Cl)cc2Cl)o1
relative % inhibition ([1]; 0.5 µM): 21.2% | relative % inhibition ([1]; 5 µM): -5.25% | relative % inhibition ([2]; 0.5 µM): 19.3% | relative % inhibition ([2]; 5 µM): 17.5%

O=C(Nc1ccc(Cl)cc1C(=O)Nc1ccncc1)c1ccc(Cl)cc1Cl
relative % inhibition ([1]; 0.5 µM): 20.3% | relative % inhibition ([1]; 5 µM): 31.8% | relative % inhibition ([2]; 0.5 µM): -5.7% | relative % inhibition ([2]; 5 µM): -20.8%

Clc1ccc2c(N3CCCC3)ccnc2c1
relative % inhibition ([1]; 0.5 µM): 21.2% | relative % inhibition ([1]; 5 µM): 65.9% | relative % inhibition ([2]; 0.5 µM): 11.2% | relative % inhibition ([2]; 5 µM): -4.99%

COc1ccccc1CNC(=O)C1c2ccccc2C(=O)N(CC(C)C)C1c1cccs1 (centres undefined)
relative % inhibition ([1]; 0.5 µM): -0.661% | relative % inhibition ([1]; 5 µM): 31.9% | relative % inhibition ([2]; 0.5 µM): -10.4% | relative % inhibition ([2]; 5 µM): -4.52%

Oc1ccccc1CN1CCC2(CCCN(Cc3ccccc3F)C2)C1 (centres undefined)
relative % inhibition ([1]; 0.5 µM): 32.5% | relative % inhibition ([1]; 5 µM): 93.8% | relative % inhibition ([2]; 0.5 µM): 34.9% | relative % inhibition ([2]; 5 µM): 61.2%

Cc1ccc2nc(C)cc(Nc3cccc(C(F)(F)F)c3)c2c1
relative % inhibition ([1]; 0.5 µM): -7.3% | relative % inhibition ([1]; 5 µM): 60.2% | relative % inhibition ([2]; 0.5 µM): 26.7% | relative % inhibition ([2]; 5 µM): 19.3%

COc1ccc(-c2nc(NC(=O)CS(=O)(=O)c3ccc(F)cc3)sc2C)cc1
relative % inhibition ([1]; 0.5 µM): 12.7% | relative % inhibition ([1]; 5 µM): 100% | relative % inhibition ([2]; 0.5 µM): 73% | relative % inhibition ([2]; 5 µM): 92.9%

CCOc1ccc(C=Cc2nc(=O)c3ccccc3o2)cc1
relative % inhibition ([1]; 0.5 µM): 4.08% | relative % inhibition ([1]; 5 µM): 22.2% | relative % inhibition ([2]; 0.5 µM): 22.3% | relative % inhibition ([2]; 5 µM): 21.6%

O=C(Nc1ccc(F)c(Cl)c1)Nc1ccc(Cl)c(Cl)c1
relative % inhibition ([1]; 0.5 µM): 6.15% | relative % inhibition ([1]; 5 µM): 98.2% | relative % inhibition ([2]; 0.5 µM): 18.8% | relative % inhibition ([2]; 5 µM): 30.3%

COc1cc(-c2nc(-c3ccccc3)c(-c3ccccc3)[nH]2)cc(OC)c1O
relative % inhibition ([1]; 0.5 µM): 15.2% | relative % inhibition ([1]; 5 µM): 29.3% | relative % inhibition ([2]; 0.5 µM): -17% | relative % inhibition ([2]; 5 µM): 2.98%

CC(C)(C)CC(C)(C)NCC(O)COc1ccc2c(c1)CCC2 (centres undefined)
relative % inhibition ([1]; 0.5 µM): -11.4% | relative % inhibition ([1]; 5 µM): 78.8% | relative % inhibition ([2]; 0.5 µM): 17.6% | relative % inhibition ([2]; 5 µM): 20.4%

Oc1ccccc1CNCC12CC3CC(CC(C3)C1)C2
relative % inhibition ([1]; 0.5 µM): 91.6% | relative % inhibition ([1]; 5 µM): 84.2% | relative % inhibition ([2]; 0.5 µM): 44.7% | relative % inhibition ([2]; 5 µM): 29.3%

COc1ccc2nc(C)cc(Nc3ccc(Cl)cc3)c2c1
relative % inhibition ([1]; 0.5 µM): -10.1% | relative % inhibition ([1]; 5 µM): 13.9% | relative % inhibition ([2]; 0.5 µM): 7.89% | relative % inhibition ([2]; 5 µM): 11.7%

COc1ccc(CN2CCCC(C(=O)c3ccc(C(F)(F)F)cc3)C2)c(O)c1 (centres undefined)
relative % inhibition ([1]; 0.5 µM): -2.13% | relative % inhibition ([1]; 5 µM): 93.7% | relative % inhibition ([2]; 0.5 µM): 14.8% | relative % inhibition ([2]; 5 µM): 16.7%

N=c1n(CCN2CCCCC2)c2ccccc2n1CC(=O)c1ccc(Cl)c(Cl)c1
relative % inhibition ([1]; 0.5 µM): -10.5% | relative % inhibition ([1]; 5 µM): 76.8% | relative % inhibition ([2]; 0.5 µM): 55.4% | relative % inhibition ([2]; 5 µM): 96.9%

— the supplement of paper PMC3842684
